Bioassay records: PubChem, several laboratories
Sampled rows, rich in hits. Any-hit rate of the full collection: about 2.2%.
PHOSPHO1 inh – inhibitors of human PHOSPHO1 phosphatase; recombinant PHOSPHO1, absorbance phosphatase assay; AID 1565; Q8TCT1; inhibition, % at 13.3 µM; 1.1% of 290,000 active; in the data active = inhibition above about 60%
HDAC3 inh – human HDAC3 inhibition. recombinant HDAC3, fluorogenic peptide/trypsin coupled, fluorescence. inhibition, % at 8.3 µM. 0.15% of 320,000 active; in the data active = inhibition above about 26%, passing the limit was not always enough
pCIP destab – compounds decreasing mouse p/CIP protein stability. Q05BA5. decrease of EGFP signal, % at 10 µM. AID 1984. 0.01% of 290,000 active. F442A p/CIP-EGFP cells, EGFP fluorescence, 16 h;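 active = EGFP signal decrease of at least 30% at 10 µM or well 3 SD below plate mean, unless failing retest; inactive = the rest, including hits failing retest or dose response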
PvdQ inh – blocks Pseudomonas aeruginosa PvdQ acylase activity; inhibition, % at 10 µM; purified PvdQ acylase, fluorescence plate reader; 0.063% of 340,000 active; in the data active = inhibition above about 30%, passing the limit was not always enough;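 also: 0% = vehicle neutral wells and 100% = reference inhibitor wells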
GASC-1 inh – inhibitors of human GASC-1 (JMJD2C) demethylase | Q9H3R0 | GST-JMJD2C(1-420) H3K9me3 demethylation, DELFIA europium | inhibition, % at 2.35 µM | 0.069% of 330,000 active | AID 2099;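 active = more than half of a compound's replicate wells show inhibition beyond 50%, single wells judged on their own value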;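 also: signal counts dimethyl H3K9 product captured on neutravidin plate; 0% = median of DMSO wells and 100% = 0.3 times that DMSO median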
Mot1-301 SUMO – blocks SUMOylation pathway, rescuing yeast Mot1-301 growth | growth rescue, % at 18.8 µM | S. cerevisiae Mot1-301 growth rescue, ATP luminescence, 38.5C; percent above DMSO median, 100 means doubled | 1% of 320,000 active;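 active = every valid replicate shows activation above 250% relative to neutral control wells; inactive = the rest, any valid replicate at or below 250%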;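 also: OY570 slx delta 5 strain wells were the positive control but not used for scaling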
Numbers without * were called inactive; u = inconclusive; x = not tested or not shown.

SMILES	PHOSPHO1 inh	HDAC3 inh	pCIP destab	PvdQ inh	GASC-1 inh	Mot1-301 SUMO
Cc1cc(C(=O)COC(=O)C23CC4CC(CC(O)(C4)C2)C3)c(C)n1C	x	1	x	-8	-12	5
NS(=O)(=O)c1ccc(NC(=O)C2C3C=CC(C3)C2C(=O)O)cc1 (stereo not drawn)	60*	4	0	5	8	-7
O=C(OCC(=O)N1CCN(C(=O)c2ccco2)CC1)c1cc(-c2ccccc2)nc2ccccc12	61*	-2	-1	-14	9	-12
COCn1ccnc1C(O)(c1ccc(OC)cc1)c1ccc(OC)cc1	-10	2	8	5	-3	-2
Cc1ccc(N(C(=O)Cn2nnc(-c3cccs3)n2)C(C(=O)NC2CCCC2)c2ccncc2)cc1 (stereo not drawn)	60*	-6	0	-15	0	13
CCn1c(=N)n(CC(=O)c2cccc([N+](=O)[O-])c2)c2ccccc21	-4	2	3	-7	-2	-11
Cc1noc2ncnc(Sc3ccc(Cl)cc3)c12	-36	-6	-5	-7	-5	324*
Cc1ccc2c(c1)C(=O)N1[C@H]3c4cc(Cl)ccc4OC[C@@H]3[C@H](c3ccccc3)[C@]1(C)C(=O)N2	x	6	x	-6	39	134
CSCCC(NC(=O)c1cc(C)oc1C)C(=O)O (stereo not drawn)	90*	9	9	-14	10	-2
CCOC(=O)c1cc(-c2cccc([N+](=O)[O-])c2)on1	2	-1	-4	62*	11	-12
O=C(COC(=O)c1cc(-c2ccco2)nc2ccccc12)NCc1ccccc1	15	-1	3	-8	13	1
CCOc1ccc2nc(SCC(=O)N(C)C3CCS(=O)(=O)C3)[nH]c2c1 (stereo not drawn)	100*	-4	-8	0	21	-3
Cc1ccccc1N=Nc1c(O)n(C)c2ccccc12	x	-5	-21	6	7	6
COc1ccc2[nH]cc(CCNC(=O)c3ccc4ccccc4n3)c2c1	29	-6	-11	15	-15	-4
CC(NC(=O)Cc1cccs1)c1ccc2c(c1)OCO2 (stereo not drawn)	-6	2	-6	-8	2	-9
CCC(CC)NC(=O)COc1ccc(OC)cc1C=O	24	-6	-2	-12	5	146
COc1ccc(N2CCN(C(=O)CSc3nnc(-c4ccco4)n3C)CC2)cc1	16	2	0	x	64*	-14
COc1ccccc1NC(=S)NNC(=O)c1cc(C)nn1C	67*	-2	-9	-15	5	-7
CC1CCCC(N2CCN(S(=O)(=O)c3ccccc3)CC2)C1 (stereo not drawn)	30	-6	-5	-12	0	-29
CCn1c(SCc2nc3cc(OC)c(OC)cc3c(=O)[nH]2)nc2ccccc21	60*	8	-12	14	-10	-3
O=C(CNCCc1ccc(Cl)cc1Cl)NCc1ccco1	63*	-6	-2	-4	-2	-1
COc1ccc(Cl)cc1-c1n[nH]c(=S)n1C	85*	-3	2	-14	-13	-19
CC(C)CC(=O)Nc1nnc(SCC(=O)NCC2CCCO2)s1 (stereo not drawn)	36	5	-2	-17	-6	-5
O=C(OCc1cc([N+](=O)[O-])cc2c1OCOC2)c1ccc2ccccc2n1	40	-2	6	-13	-1	292*
CCCCCC(=O)Nc1nc(C)c(-c2csc(Nc3ccccc3OC)n2)s1	74*	2	-9	-14	3	-4
CC(=O)c1ccc(NC(=O)CCCN2C(=O)COc3ccc(C)cc32)cc1	70*	-1	1	0	-5	9
COC(=O)C(=CC(=CN(C)C)C=C(C(=O)OC)C(=O)OC)C(=O)OC	24	3	0	3	22	11
COc1ccc(N2CSC3=C(C#N)C(c4cccs4)CC(=O)N3C2)cc1 (stereo not drawn)	89*	u	0	-1	7	x
CCCc1ccc(C(=O)NNc2ccc(F)cc2)cc1	-137	6	5	18	3	289*
